# Only some compounds are listed: those with a hit (about 4% of all), similar ones and a draw of the others.
# MITF TRPM1 inh – MITF TRPM1 promoter inhibition in SK-MEL-5 cells; inhibition, % at 12.5 µM; SK-MEL-5 TRPM1 promoter luciferase, 24 h; 330,000 compounds, 0.83% hits;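 active = mean inhibition across replicates of 60% or more, whatever share of single replicates reaches that level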
# EWS-Fli block – EWS/Fli transcriptional activity inhibition; A673 NR0B1-luciferase reporter, viability-normalised; inhibition, % at 12.6 µM; 350,000 compounds, 0.67% hits;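 active = mean inhibition of at least 50% after viability correction, with every replicate also passing that limit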;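 also: firefly luciferase signal divided by Alamar Blue viability fluorescence both relative to DMSO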
# PAX8 reporter – PAX8 transcriptional activity inhibition; RMG-I TPO-luciferase reporter, SteadyGlo, 24 h; inhibition, % at 12.6 µM; 360,000 compounds, 1.2% hits;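 active = mean replicate inhibition at least 60% with every replicate also reaching 60%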;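 also: luciferase light reporting Pax8 driven TPO promoter activity; plate controls were median of neutral control wells for no effect and mitoxantrone controls for full effect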
# Wnt act – activators of Wnt/beta-catenin signaling; AID 743398; activation, % at 9.35 µM; 300,000 compounds, 1.2% hits; Wnt/beta-catenin reporter cell assay, activator, plate reader; in the data active = activation above about 30%, passing the limit was not always enough;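 also: 0% = neutral control wells and 100% = positive control wells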
# MITF TRPM1 HTS – increases MITF-driven TRPM1 promoter luciferase signal | AID 588334 | activation, % at 12.5 µM | 300,000 compounds, 0.75% hits | SK-MEL-5 TRPM1-promoter luciferase, 24 h; % of positive control, neutral wells = 0;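 active = mean activation of at least 80% with every replicate also reaching 80%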;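 also: 0% = neutral control wells and 100% = parthenolide positive control wells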
# esBAF inh – blocks esBAF chromatin remodeling in mouse ES cells. Bmi1-luciferase knock-in reporter, 24 h; 100% = twice the neutral-well signal. reporter increase, % at 12.5 µM. 350,000 compounds, 2% hits; in the data active = activation above about 40%;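 also: 0% = median of the plate's neutral control wells and 100% = double that signal; a rise in the Bmi1 reporter signal indicates esBAF inhibition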
# * marks the source's active call; other numbers are inactive results; nt = not tested or not shown; ! = not confirmed by another sample.
SMILES,MITF TRPM1 inh,EWS-Fli block,PAX8 reporter,Wnt act,MITF TRPM1 HTS,esBAF inh
COc1cc(SC)ccc1C(=O)Nc1ccc(Br)cn1,56.8,73.3*,2.7,-4.1,-56.5,-83.1
COc1ccc(-c2cnc3c(NC=O)cc(-c4ccoc4)cn23)cc1OC,nt,36.0,38.3,-2.6,nt,0.8
COCC#Cc1ccc2c(c1)O[C@@H](CN(C)C(=O)CN(C)C)[C@H](C)CN([C@@H](C)CO)S2(=O)=O,nt,-2.9,nt,nt,nt,3.4
N#C/C(=C1/CCCCCN1)c1nc2ccccc2[nH]1,-55.1,nt,nt,nt,62.3,49.9*
O=C(Nc1ccc(NC(=O)C2CC2)nc1)c1cnccn1,-2.8,-26.3,-19.4,48.6*,5.9,12.4
O=C(O)C[C@H]1CC[C@H](NC(=O)Nc2cc(F)ccc2F)[C@@H](CO)O1,nt,0.6,-21.0,nt,nt,-4.2
Oc1ccc(NCc2ccccc2OCc2ccccc2)cc1,5.6,-16.8,1.1,39.5*,-7.2,nt
Cc1cc(O)c(C(C)C)cc1NC(=O)c1ccccc1Cl,3.6,-12.4,70.4*,-2.5,-0.4,1.5
Fc1cccc(-c2csc(-c3ccno3)n2)c1,-8.8,-37.9,-9.9,1.0,7.4,nt
CCCN1C=CC(=C2C(=O)c3ccccc3C2=O)C=C1,104.7*,nt,nt,nt,-104.2,-83.1
CC1Cc2nc(SCC(=O)Nc3ccc4c(c3)OCO4)n(Cc3ccccc3)c(=O)c2S1 (centres undefined),-57.6,nt,nt,nt,59.0,63.9*
Cc1ccc(-c2ccc([C@@H]3[C@@H](CO)N4CCCCN(S(=O)(=O)c5cccc(C)c5)C[C@H]34)cc2)cc1,nt,-8.2,31.8,nt,nt,nt
CC1CCN(c2ccc(C(=O)NCCc3ccccc3)cn2)CC1,-67.0,nt,nt,nt,64.6,50.4*
CS(=O)(=O)N1N=C(c2cccs2)CC1c1ccccc1 (centres undefined),7.8,-6.9,-4.2,5.3,-3.8,3.4
COc1cc(SC)ccc1C(=O)Nc1ccc(C)cc1C,-23.7,nt,-269.6,nt,27.3,nt
C[C@@H]1CN([C@@H](C)CO)C(=O)Cc2cc(NC(=O)Cc3cn(C)c4ccccc34)ccc2O[C@@H]1CN(C)C,nt,-3.5,0.0,nt,nt,-2.1
Cc1cccc(NC(=O)COc2ccc3c(c2)CCC3)n1,-105.5,-18.6,-7.9,1.7,101.4*,9.9
CO[C@H]1CN(C)C(=O)c2ccc(NC(=O)Nc3ccc(Cl)cc3)cc2OC[C@@H](C)NC[C@H]1C,nt,-0.4,nt,nt,nt,-3.2
Cc1cc(C)n(C(N)=NC(=O)c2ccccc2)n1,nt,-79.0,-40.4,43.4*,nt,nt
COC(=O)[C@H]1[C@H](CO)[C@H]2Cn3c(ccc(-c4ccccc4F)c3=O)[C@H]2N1CC1CCCC1,nt,2.8,-0.2,nt,nt,-3.0
COCCSc1nnc(NC(=O)CS(=O)(=O)c2ccc(C)cc2)s1,-1.0,7.9,-1.8,-3.9,2.4,2.5
O=[N+]([O-])c1c(NCCCO)cc(Sc2nc3ccccc3s2)c2nonc12,69.8*,nt,nt,nt,-67.1,-1.6
O=C(O)CSc1ncnc2scc(-c3ccccc3)c12,-7.0,4.0,-14.3,-2.1,2.9,1.6
CN(C)S(=O)(=O)c1cccc(-c2nnc(-c3ccccc3)o2)c1,-84.9,-94.7,nt,-0.2,85.9*,nt
COC(=O)Cn1c2nc3ccccc3nc2c2cccc(C)c21,-31.4,-9.6,-24.5,1.7,11.0,5.7
SMILES,MITF TRPM1 inh,EWS-Fli block,PAX8 reporter,Wnt act,MITF TRPM1 HTS,esBAF inh
CC1(C)C(C=C(Cl)Cl)C1C(=O)Nc1ccc([N+](=O)[O-])cc1 (centres undefined),nt,3.6,98.7*,-3.2,nt,nt
CC(=O)Nc1sc2c(c1C#N)CCC(C)C2 (centres undefined),-15.2,0.7,-24.5,0.1,14.5,17.8
C[C@H](CO)N1C[C@H](C)[C@@H](CN(C)S(=O)(=O)c2cn(C)cn2)Oc2cc(C3=CCCC3)ccc2S1(=O)=O,nt,-3.4,2.0,nt,nt,1.5
CCN(CC)c1ccc(/C=N/n2nnnc2N)c(O)c1,-18.6,nt,nt,nt,20.5,44.4*
COc1ccc([C@@H]2CC(=O)c3c(O)cc(O)cc3O2)cc1O,-46.8,-5.4,-108.6,39.6*,46.5,54.1*
O=C(NC1CCCC1)[C@H]1[C@H](CO)[C@H]2Cn3c(ccc(-c4cccnc4)c3=O)[C@@H]1N2CCc1ccccc1,nt,-2.3,19.0,nt,nt,-3.4
O=C(c1ccc2c3n(nc2c1)-c1ccccc1CO3)N1CCOCC1,-48.3,nt,nt,nt,49.2,-74.7

# Source: PubChem BioAssay (Broad Institute)
